# Experimental data: PubChem BioAssay (NCI)
# Compounds without any hit were thinned out: in the full panel of roughly 79,000, 15% have a hit. Values without a mark were called inactive. The source made the active and inactive calls. No stated cut-off is given here; in the data, active means growth inhibition above about 70%; inactive means the rest.
# What was measured:
# [1] = NCI Yeast Anticancer Drug Screen. Data for the rad52 strain (AID 147);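 further: 0% = growth of vehicle-treated control cultures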; conditions: S. cerevisiae rad52 mutant growth inhibition, hits give high values
# Summary of the method: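 Inhibition of yeast growth, referenced to vehicle controls, was the measured output for a strain with defective DNA damage repair.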
# [2] = NCI Yeast Anticancer Drug Screen. Data for the wt1 strain (AID 149);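 further: 0% = growth of vehicle-treated wt1 cultures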; conditions: S. cerevisiae wt1 strain (SPY 50644) growth inhibition, hits give high values
# Summary of the method: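 Readout: yeast growth inhibition, normalised to vehicle controls, in the wt1 strain exposed to test compounds.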
# [3] = NCI Yeast Anticancer Drug Screen. Data for the rad50EPP+ strain (AID 151);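 further: 0% = growth of vehicle-treated control cultures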; conditions: S. cerevisiae rad50 mutant strain, hits give high values
# Summary of the method: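 Genetically defined yeast (rad50EPP+, DNA damage repair alteration) is grown with compound, and inhibition of growth is expressed relative to vehicle-treated controls.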
# [4] = NCI Yeast Anticancer Drug Screen. Data for the mgt1 strain (AID 153); conditions: S. cerevisiae mgt1 mutant growth inhibition, hits give high values
# Summary of the method: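 In the mgt1 strain, test compounds were added and growth inhibition was determined relative to vehicle-treated controls.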
# [5] = NCI Yeast Anticancer Drug Screen. Data for the rad50 strain (AID 155);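 further: 0% = growth of vehicle-only cultures of the same strain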; conditions: S. cerevisiae rad50 strain growth inhibition, hits give high values
# Summary of the method: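 Compounds were tested on a yeast strain with an engineered DNA damage repair alteration; the reported value is growth inhibition normalised to vehicle treatment.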
# [6] = NCI Yeast Anticancer Drug Screen. Data for the mec2-1 strain (AID 157); conditions: S. cerevisiae mec2-1 strain, hits give high values
# Summary of the method: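 Each compound was tested on mec2-1 yeast, a strain altered in DNA damage repair or cell cycle control. Growth inhibition is reported relative to vehicle.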
# [7] = NCI Yeast Anticancer Drug Screen. Data for the rad14 strain (AID 159);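 further: 0% = growth of vehicle-treated control cultures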; conditions: S. cerevisiae rad14 strain growth inhibition, hits give high values
# Summary of the method: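 Compound-treated yeast with a defined DNA-repair lesion; growth inhibition normalised to vehicle-treated cultures.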
# [8] = NCI Yeast Anticancer Drug Screen. Data for the sgs1 mgt1 strain (AID 161);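 further: 0% = growth of cultures given vehicle only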; conditions: S. cerevisiae sgs1 mgt1 strain, hits give high values
# Summary of the method: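 Read-out: growth inhibition vs vehicle controls. Cells: mutant yeast strain deficient in DNA damage repair.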
# [9] = NCI Yeast Anticancer Drug Screen. Data for the CLN2oe strain (AID 163);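 further: 0% = growth of vehicle-only control cultures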; conditions: S. cerevisiae CLN2oe strain, hits give high values
# Summary of the method: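 First, the altered yeast strain was treated with each compound; second, its growth was measured; finally, inhibition was derived by comparison with vehicle controls.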
# [10] = NCI Yeast Anticancer Drug Screen. Data for the cln2 rad14 strain (AID 165);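 further: 0% = growth equal to vehicle treated cultures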; conditions: S. cerevisiae cln2 rad14 strain, hits give high values
# Summary of the method: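 Test compounds were added to cln2 rad14 yeast cultures; inhibition of growth was then determined by comparison with vehicle treatment.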
# [11] = NCI Yeast Anticancer Drug Screen. Data for the bub3 strain (AID 167); conditions: S. cerevisiae bub3 mutant strain, hits give high values
# Summary of the method: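 Growth of a checkpoint-deficient yeast mutant is measured after compound exposure. Values represent inhibition relative to vehicle.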
# [12] = NCI Yeast Anticancer Drug Screen. Data for the wt2 strain (AID 169);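 further: 0% = growth of vehicle-treated yeast cultures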; conditions: S. cerevisiae wt2 strain growth inhibition, hits give high values
# Summary of the method: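 The panel's yeast strains carry defined changes in DNA repair or cell cycle genes. Each strain is grown with compound, and growth loss is scored relative to vehicle.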
# [13] = NCI Yeast Anticancer Drug Screen. Data for the mlh1 strain (AID 171);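 further: 0% = growth of vehicle-treated control cultures of the same strain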; conditions: S. cerevisiae mlh1 strain growth inhibition, hits give high values
# Summary of the method: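 Inhibition values reflect reduced yeast growth in the presence of compound, referenced to vehicle controls, using a strain chosen for its alteration in DNA repair or cell cycle control.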
# [14] = NCI Yeast Anticancer Drug Screen. Data for the sgs1 strain (AID 173);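 further: 0% = growth of vehicle-only control cultures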; conditions: S. cerevisiae sgs1 mutant, hits give high values
# Summary of the method: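 Vehicle-treated cultures served as reference for growth inhibition of a yeast strain altered in DNA damage repair or cell cycle control after compound exposure.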
# [15] = NCI Yeast Anticancer Drug Screen. Data for the mlh1 rad18 strain (AID 175); conditions: S. cerevisiae mlh1 rad18 strain growth inhibition, hits give high values
# Summary of the method: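 Inhibition values reflect reduced growth of mutant yeast versus vehicle-treated controls following compound exposure; the mutations affect DNA damage repair.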
# [16] = NCI Yeast Anticancer Drug Screen. Data for the rad18 strain (AID 177); conditions: S. cerevisiae rad18 mutant growth inhibition, hits give high values
# Summary of the method: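 Steps: expose repair-mutant yeast to compound; measure growth; express as inhibition relative to vehicle control.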
# [17] = at 5.0 µM (retest, dose inferred, filed as 0.5)
# [18] = at 50.0 µM (retest, dose inferred, filed as 5.0)
smiles,measurement,setting,value
COc1ccc(N=c2cc(-c3ccccc3)oc3ccccc23)cc1,growth inhibition,[1]; at 1.2 µM,1%
same,growth inhibition,[1]; at 3.7 µM,2%
same,growth inhibition,[1]; at 11.0 µM,1%
same,growth inhibition,[1]; at 33.0 µM,-1%
same,growth inhibition,[1]; at 100.0 µM,-3%
same,growth inhibition,[2]; at 1.2 µM,0%
same,growth inhibition,[2]; at 3.7 µM,1%
same,growth inhibition,[2]; at 11.0 µM,2%
same,growth inhibition,[2]; at 33.0 µM,1%
same,growth inhibition,[2]; at 100.0 µM,-6%
same,growth inhibition,[3]; at 1.2 µM,-1%
same,growth inhibition,[3]; at 3.7 µM,-3%
same,growth inhibition,[3]; at 11.0 µM,-5%
same,growth inhibition,[3]; at 33.0 µM,-2%
same,growth inhibition,[3]; at 100.0 µM,16%
same,growth inhibition,[4]; at 1.2 µM,0%
same,growth inhibition,[4]; at 3.7 µM,1%
same,growth inhibition,[4]; at 11.0 µM,-2%
same,growth inhibition,[4]; at 33.0 µM,13%
same,growth inhibition,[4]; at 100.0 µM,-6%
same,growth inhibition,[5]; at 1.2 µM,0%
same,growth inhibition,[5]; at 3.7 µM,0%
same,growth inhibition,[5]; [17],11%
same,growth inhibition,[5]; at 11.0 µM,1%
same,growth inhibition,[5]; at 33.0 µM,0%
same,growth inhibition,[5]; [18],3%
same,growth inhibition,[5]; at 50.0 µM,57.5%
same,growth inhibition,[5]; at 100.0 µM,-4%
same,growth inhibition,[6]; at 1.2 µM,-3%
same,growth inhibition,[6]; at 3.7 µM,-2%
same,growth inhibition,[6]; [17],-4%
same,growth inhibition,[6]; at 11.0 µM,-3%
same,growth inhibition,[6]; at 33.0 µM,-4%
same,growth inhibition,[6]; [18],6%
same,growth inhibition,[6]; at 50.0 µM,27.6%
same,growth inhibition,[6]; at 100.0 µM,-7%
same,growth inhibition,[7]; at 1.2 µM,-3%
same,growth inhibition,[7]; at 3.7 µM,-3%
same,growth inhibition,[7]; at 11.0 µM,0%
same,growth inhibition,[7]; at 33.0 µM,-2%
same,growth inhibition,[7]; at 100.0 µM,-5%
same,growth inhibition,[8]; [17],1%
same,growth inhibition,[8]; [18],17%
same,growth inhibition,[8]; at 50.0 µM,87.1% (active)
same,growth inhibition,[9]; at 1.2 µM,-6%
same,growth inhibition,[9]; at 3.7 µM,-1%
same,growth inhibition,[9]; at 11.0 µM,-6%
same,growth inhibition,[9]; at 33.0 µM,-8%
same,growth inhibition,[9]; at 100.0 µM,-10%
same,growth inhibition,[10]; [17],-7%
same,growth inhibition,[10]; [18],-1%
same,growth inhibition,[10]; at 50.0 µM,3.85%
same,growth inhibition,[11]; at 1.2 µM,-3%
same,growth inhibition,[11]; at 3.7 µM,-6%
same,growth inhibition,[11]; [17],-1%
same,growth inhibition,[11]; at 11.0 µM,-1%
same,growth inhibition,[11]; at 33.0 µM,-4%
same,growth inhibition,[11]; [18],-85%
same,growth inhibition,[11]; at 50.0 µM,95.5% (active)
same,growth inhibition,[11]; at 100.0 µM,-1%
same,growth inhibition,[12]; at 1.2 µM,0%
same,growth inhibition,[12]; at 3.7 µM,-2%
same,growth inhibition,[12]; at 11.0 µM,-1%
same,growth inhibition,[12]; at 33.0 µM,-3%
same,growth inhibition,[12]; at 100.0 µM,-6%
same,growth inhibition,[13]; at 1.2 µM,0%
same,growth inhibition,[13]; at 3.7 µM,-1%
same,growth inhibition,[13]; at 11.0 µM,-1%
same,growth inhibition,[13]; at 33.0 µM,-4%
same,growth inhibition,[13]; at 100.0 µM,-5%
same,growth inhibition,[14]; at 1.2 µM,-1%
same,growth inhibition,[14]; at 3.7 µM,1%
same,growth inhibition,[14]; at 11.0 µM,-2%
same,growth inhibition,[14]; at 33.0 µM,-3%
same,growth inhibition,[14]; at 100.0 µM,-4%
same,growth inhibition,[15]; [17],-2%
same,growth inhibition,[15]; [18],26%
same,growth inhibition,[15]; at 50.0 µM,76.2% (active)
same,growth inhibition,[16]; at 1.2 µM,-2%
same,growth inhibition,[16]; at 3.7 µM,0%
same,growth inhibition,[16]; at 11.0 µM,-1%
same,growth inhibition,[16]; at 33.0 µM,-6%
same,growth inhibition,[16]; at 100.0 µM,-8%
